Results reported in PubChem BioAssay AID493240 (Broad Institute, 2011).
About 270 (21%) of roughly 1,300 compounds were called active. How the calls were made is not given here. These entries were drawn from the full list. Measured potencies and affinities stand elsewhere.

Assay: SK-MEL-5 parental cell viability loss, dose response, orthogonal assay for MITF inhibitor project, CellTiter-Glo, cherry-picked, set 3 (AID 493240)
Conditions: SK-MEL-5 viability, ATP luminescence (CellTiter-Glo), 24 h; series mostly up to 35 µM

Row | Compound | outcome
1 | Cc1cc(O)ccc1Nc1nc(-c2cccnc2)cs1 | inactive
2 | Cc1c(C#N)c(O)n(CCO)c(=O)c1N=Nc1ccc2c(c1)COC2=O | inactive
3 | N#Cc1cnc2sc3ccccc3n2c1=N | inactive
4 | O=C(NCCSc1ccccc1)c1ccccc1F | inactive
5 | COCn1c(COc2ccccc2)nc2ccccc21 | inactive
6 | O=C(N/N=C/c1cccc(Oc2ccc([N+](=O)[O-])cc2[N+](=O)[O-])c1)c1cncc(Br)c1 | inactive
7 | CN(C)c1ccc(NC(=O)Nc2ccc3c(c2)nnn3C)cc1 | inactive
8 | CC1Cc2ccccc2N1C(=O)c1ccc(Br)o1 (stereo unspecified) | inactive
9 | O=C(c1cc2ccccc2oc1=O)N1CCN(c2ncccn2)CC1 | inactive
10 | Cc1ccc(OCC(=O)Nc2cccc(C)n2)c(C)c1 | inactive
11 | CN(c1cccc(NC(=O)COc2ccc(Cl)cc2Cl)c1)S(C)(=O)=O | inactive
12 | CCOc1ccccc1-c1nc(-c2ccc(C)nc2OC)no1 | inactive
13 | C=CCNC(=O)c1ccc2nc(Cc3ccc(OC)cc3)oc2c1 | inactive
14 | O=C(Nc1nc2cc3c(cc2s1)OCO3)C1=COCCO1 | inactive
15 | O=C(/C=C/c1ccc(Cl)cc1)c1ccc([N+](=O)[O-])o1 | inactive
16 | CCOCCCNC(=O)/C(C#N)=C/c1ccc(Cl)c([N+](=O)[O-])c1 | inactive
17 | Cc1nc2cc(NC(=O)Nc3cccc([N+](=O)[O-])c3)ccc2n1C | inactive
18 | O=C(Cc1ccccc1)Nc1ccc(NC(=O)c2ccco2)nc1 | inactive
19 | CN(C)/C=N/c1ncc(C(=O)c2ccccc2)s1 | inactive
20 | C=C1C(=O)O[C@@]23[C@H]1CC[C@@H](C)[C@@H]2CC[C@@]1(C)O[C@@H]31 | inactive
21 | COc1ccc2oc3ccc(OC)cc3c(=O)c2c1 | inactive
